Experimental data published in PubChem BioAssay (Tox21).
“And” between values parts separate entries of the source, which are not always exact repeats. Equal values may be shown once. Results filed as inconclusive are left out. The source holds several records for some structures; these can differ, active in one and inactive in another. The source made the active and inactive calls. Unless noted, the call rests on the fitted dose curve; in most records, active means well fitted curve in the direction sought with a large enough effect in the repeat runs; inconclusive means weak or mixed curves; inactive means no such curve, though single readings can be large; an effect the other way counts as inactive or inconclusive.

Legend:
[1] = target: Thyrotropin receptor (Homo sapiens) (UniProt P16473); test: qHTS assay to identify small molecule antagonists of the thyroid stimulating hormone receptor (TSHR) signaling pathway (AID 1259385; calls by dose curve; further: nearly all actives have a fitted effect of over 20% in size)
Sequence of Thyrotropin receptor (Homo sapiens) (P16473 whole entry, looked up): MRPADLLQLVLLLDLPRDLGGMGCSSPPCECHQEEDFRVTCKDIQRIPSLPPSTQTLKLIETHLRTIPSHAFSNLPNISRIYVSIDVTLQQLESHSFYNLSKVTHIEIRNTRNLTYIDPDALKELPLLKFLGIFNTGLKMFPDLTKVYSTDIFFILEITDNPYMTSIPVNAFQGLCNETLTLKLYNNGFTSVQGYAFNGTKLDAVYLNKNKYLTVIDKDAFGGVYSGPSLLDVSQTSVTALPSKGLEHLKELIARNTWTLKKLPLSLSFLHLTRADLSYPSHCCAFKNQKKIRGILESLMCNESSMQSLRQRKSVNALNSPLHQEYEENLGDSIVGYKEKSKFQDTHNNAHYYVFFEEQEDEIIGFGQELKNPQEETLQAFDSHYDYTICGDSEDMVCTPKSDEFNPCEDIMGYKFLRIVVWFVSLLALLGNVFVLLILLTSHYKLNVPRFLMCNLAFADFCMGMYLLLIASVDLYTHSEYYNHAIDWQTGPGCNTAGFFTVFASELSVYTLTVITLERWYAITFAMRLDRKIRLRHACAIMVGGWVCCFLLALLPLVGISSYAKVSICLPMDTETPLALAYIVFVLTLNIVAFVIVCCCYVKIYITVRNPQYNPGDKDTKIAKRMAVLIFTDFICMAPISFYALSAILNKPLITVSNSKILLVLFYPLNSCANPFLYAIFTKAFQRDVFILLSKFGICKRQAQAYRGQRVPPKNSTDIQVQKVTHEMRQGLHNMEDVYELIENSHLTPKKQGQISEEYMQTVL
Procedure, shortened: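 TSHR-HEK293 cells (800/well) plated 18 h, then compounds with Ro20-1724 and TSH at 1.5 ng/mL final, 30 min at room temperature. cAMP quantified by HTRF (cAMP-d2/anti-cAMP-cryptate, 1 h); 15 concentrations in triplicate.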

[2] = qHTS assay to identify small molecule antagonists of the TGF-beta/Smad signaling pathway - cell viability counter screen (AID 1346824); further: nearly all actives have a fitted effect of over 50% in size
Procedure, shortened: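 SBE-bla HEK 293T cells, incubated overnight, then compound plus 0.25 ng/mL TGF-beta1 (stock added) for 5 hr at 37 C. Viability was read in the same wells by CellTiter-Glo luminescence after 30 min at room temperature.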

[3] = qHTS assay to identify small molecule agonists of the TGF-beta/Smad signaling pathway - cell viability counter screen (AID 1346829); further: top concentration of the series differs between compounds; nearly all actives have a fitted effect of over 45% in size
Procedure, shortened: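 Here the cytotoxicity of library compounds is measured in SBE-bla HEK 293T cells treated for 5 hr, using CellTiter-Glo added to wells already read for the beta-lactamase reporter.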

[4] = qHTS assay to identify small molecule agonists of the TGF-beta/Smad signaling pathway (AID 1346859; active means well fitted activation curve with a large enough effect in the signal ratio in the repeat runs, not every such curve was filed as active; the % refers to the signal ratio; further: series mostly up to about 77 µM)
Procedure, shortened: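 SBE-bla HEK 293T, 4,000 cells/well, plated o/n; cpd in DMSO, 5 hr, 37 C/5% CO2; B/G FRET substrate 2 hr RT; ex 405, em 460/530 nm.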

[5] = target: Thyrotropin-releasing hormone receptor (Homo sapiens) (UniProt P34981); test: qHTS assay to identify small molecule antagonists of the thyrotropin-releasing hormone receptor (TRHR) signaling pathway (AID 1346877; active means well fitted inhibition curve with a large enough effect in the repeat runs, not every such curve was filed as active; further: series mostly up to about 51 µM)
Sequence of Thyrotropin-releasing hormone receptor (Homo sapiens) (P34981 whole entry, looked up): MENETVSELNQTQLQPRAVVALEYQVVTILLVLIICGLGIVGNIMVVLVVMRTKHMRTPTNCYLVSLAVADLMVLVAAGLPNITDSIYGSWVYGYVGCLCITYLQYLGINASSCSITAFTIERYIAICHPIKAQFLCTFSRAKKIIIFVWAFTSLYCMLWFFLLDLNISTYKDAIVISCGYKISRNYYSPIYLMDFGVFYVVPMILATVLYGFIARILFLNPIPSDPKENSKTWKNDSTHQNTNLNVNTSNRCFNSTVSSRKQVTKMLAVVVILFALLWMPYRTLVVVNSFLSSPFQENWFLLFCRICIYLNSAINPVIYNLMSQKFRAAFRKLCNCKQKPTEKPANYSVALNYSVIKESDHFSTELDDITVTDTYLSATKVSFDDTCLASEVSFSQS
Procedure, shortened: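 TRHR-expressing HEK293 cells were seeded, cultured 18 h at 37 °C, then loaded with calcium dye for 2 h. Compounds were pre-incubated 5 min at room temperature before 1 nM TRH (final) was added, and kinetic fluorescence was recorded for 3 min.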

[6] = target: Thyrotropin-releasing hormone receptor (Homo sapiens) (UniProt P34981); test: qHTS assay to identify small molecule agonists of the thyrotropin-releasing hormone receptor (TRHR) signaling pathway (AID 1346891; calls by dose curve; further: series mostly up to about 58 µM)
Procedure, shortened: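 Intracellular calcium rise, read as fluorescence every second for 3 min, served as the agonist signal in dye-loaded HEK293 cells expressing TRHR; each compound ran at 15 concentrations in triplicate.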

[7] = Human pregnane X receptor (PXR) small molecule agonists, qHTS cell viability counter screen (AID 1346977); further: nearly all actives have a fitted effect of over 50% in size
Procedure, shortened: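 PXR-Luc HepG2, 2,000 cells/well, 5% charcoal-stripped FBS; 5hr settle; cpd 24hr, 37C/5% CO2; CellTiter-Fluor at 23hr, read 1hr later (fluorescence).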

[8] = Caspase-3/7 induction in HepG2 cells by small molecules, qHTS assay (AID 1346978); further: nearly all actives have a fitted effect of over 15% in size; further: potency means the concentration at half of the fitted maximal effect
Procedure, shortened: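 Wild-type HepG2 cells, 2,000/well, settled 5 hr at 37 C and 5% CO2, then compound-treated for 17 hr; caspase-3/7 activity read by luminescent Caspase-Glo 3/7 after 30 min at room temperature.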

[9] = Caspase-3/7 induction in CHO-K1 cells by small molecules, qHTS assay (AID 1346980); further: nearly all actives have a fitted effect of over 15% in size
Procedure, shortened: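 Wild-type CHO-K1 cells exposed to compounds for 17hr at 37 C, 5% CO2. Caspase-3/7 activity then measured by Caspase-Glo 3/7 luminescence after 30min at room temperature.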

[10] = Caspase-3/7 induction in HepG2 cells by small molecules, qHTS cell viability counter screen (AID 1346981); further: nearly all actives have a fitted effect of over 30% in size; further: potency means the concentration at half of the fitted maximal effect
Procedure, shortened: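 Wild-type HepG2 cells (2,000/well) were allowed to settle for 5 hr at 37 C, 5% CO2, then dosed with compounds in DMSO by pin transfer. After 16 hr at 37 C, CellTiter-Fluor was added and fluorescence read 1 hr later.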

[11] = target: Progesterone receptor (Homo sapiens) (UniProt P06401); test: qHTS assay to identify small molecule agonists of the progesterone receptor (PR) signaling pathway (AID 1346784; calls by dose curve; further: nearly all actives have a fitted effect of over 30% in size)
Sequence of Progesterone receptor (Homo sapiens) (P06401 whole entry, looked up): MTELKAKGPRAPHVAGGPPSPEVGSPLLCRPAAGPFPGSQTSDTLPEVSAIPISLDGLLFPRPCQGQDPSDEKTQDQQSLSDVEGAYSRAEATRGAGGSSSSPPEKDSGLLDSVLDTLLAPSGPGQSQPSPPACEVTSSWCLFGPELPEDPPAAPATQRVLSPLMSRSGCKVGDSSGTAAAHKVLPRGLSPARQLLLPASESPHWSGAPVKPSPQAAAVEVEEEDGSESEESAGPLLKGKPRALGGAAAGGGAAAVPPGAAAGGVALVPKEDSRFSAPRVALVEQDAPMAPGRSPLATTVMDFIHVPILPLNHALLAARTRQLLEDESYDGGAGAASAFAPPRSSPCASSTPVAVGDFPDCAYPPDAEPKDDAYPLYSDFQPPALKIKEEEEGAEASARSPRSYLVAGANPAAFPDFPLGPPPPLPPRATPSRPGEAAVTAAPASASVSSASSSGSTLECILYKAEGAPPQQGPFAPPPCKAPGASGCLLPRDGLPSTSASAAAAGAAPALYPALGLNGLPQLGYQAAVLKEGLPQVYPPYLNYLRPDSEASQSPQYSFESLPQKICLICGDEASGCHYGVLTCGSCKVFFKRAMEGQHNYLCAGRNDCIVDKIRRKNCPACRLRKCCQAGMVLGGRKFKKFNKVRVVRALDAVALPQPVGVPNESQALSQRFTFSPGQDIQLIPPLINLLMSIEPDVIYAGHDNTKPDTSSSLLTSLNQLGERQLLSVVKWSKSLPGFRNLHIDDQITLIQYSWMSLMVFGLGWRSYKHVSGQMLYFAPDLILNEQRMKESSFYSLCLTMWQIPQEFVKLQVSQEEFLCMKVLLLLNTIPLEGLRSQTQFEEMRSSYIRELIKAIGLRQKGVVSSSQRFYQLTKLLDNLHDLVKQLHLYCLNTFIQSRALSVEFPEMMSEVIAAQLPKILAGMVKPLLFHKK
Procedure, shortened: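 Beta-lactamase reporter read-out: after 16 hr compound treatment at 37C and a further 2 hr at room temperature with LiveBLAzer B/G FRET substrate, fluorescence was measured in PR-UAS-bla HEK 293T cells grown in 2% charcoal-stripped serum.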

[12] = qHTS assay to identify small molecule antagonists of the progesterone receptor (PR) signaling pathway - cell viability counter screen (AID 1346798); further: nearly all actives have a fitted effect of over 50% in size; further: potency means the concentration at half of the fitted maximal effect
Procedure, shortened: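 HEK293T PR-UAS-bla, 2% charcoal-stripped FBS; 4 hr pre-plate; cpd + R5020, 16 h 37C; LiveBLAzer read first; then CellTiter-Glo 30 min RT, luminescence.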

[13] = qHTS assay to identify small molecule agonists of the progesterone receptor (PR) signaling pathway - cell viability counter screen (AID 1346799; calls by dose curve; further: nearly all actives have a fitted effect of over 45% in size; further: potency means the concentration at half of the fitted maximal effect)
Procedure, shortened: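 Luminescence from CellTiter-Glo, added after the beta-lactamase FRET read in the same wells, gave cytotoxicity in PR-UAS-bla HEK293T cells treated with compounds for 16 hr at 37C.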

[14] = Caspase-3/7 induction in CHO-K1 cells by small molecules, qHTS cell viability counter screen (AID 1346979); further: nearly all actives have a fitted effect of over 35% in size; further: potency means the concentration at half of the fitted maximal effect
Procedure, shortened: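 Cells (CHO-K1, wild type) are plated at 1,500 per well and incubated 5hr. Test compounds in DMSO are then pinned in, followed by 16hr at 37C and 5% CO2. Viability is read by CellTiter-Fluor fluorescence after 1hr.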

[15] = target: Nuclear receptor subfamily 1 group I member 2 (Rattus norvegicus) (UniProt Q9R1A7); test: Rat pregnane X receptor (rPXR) activation by small molecules, qHTS assay (AID 1346983); conditions: rPXR luciferase reporter cells, One-Glo luminescence, 24 h; stronger effect = higher value; further: nearly all actives have a fitted effect of over 20% in size
Sequence of Nuclear receptor subfamily 1 group I member 2 (Rattus norvegicus) (Q9R1A7 whole entry, looked up): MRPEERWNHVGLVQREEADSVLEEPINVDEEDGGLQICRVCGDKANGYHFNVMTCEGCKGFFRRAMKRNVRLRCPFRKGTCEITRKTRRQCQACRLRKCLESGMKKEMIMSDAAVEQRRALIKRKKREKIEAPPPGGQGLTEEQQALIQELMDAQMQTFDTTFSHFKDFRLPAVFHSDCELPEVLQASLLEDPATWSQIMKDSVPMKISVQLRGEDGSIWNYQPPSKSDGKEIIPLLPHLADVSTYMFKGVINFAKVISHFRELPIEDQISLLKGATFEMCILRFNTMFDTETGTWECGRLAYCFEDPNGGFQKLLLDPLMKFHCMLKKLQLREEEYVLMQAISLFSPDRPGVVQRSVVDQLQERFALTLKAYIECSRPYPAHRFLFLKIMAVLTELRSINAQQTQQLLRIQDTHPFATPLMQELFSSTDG
Procedure, shortened: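 Cell-based rPXR activation assay: rPXR cells, 2,000 per well, rested 5hr at 37 C, then exposed to compounds in DMSO for 24 hr at 37 C. Luciferase activity read by One-Glo luminescence after 30 min at room temperature.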

[16] = target: Nuclear receptor subfamily 1 group I member 2 (Homo sapiens) (UniProt O75469); test: CYP3A4 induction through human pregnane X receptor (PXR) by small molecules, qHTS assay (AID 1346984); further: nearly all actives have a fitted effect of over 40% in size
Sequence of Nuclear receptor subfamily 1 group I member 2 (Homo sapiens) (O75469 whole entry, looked up): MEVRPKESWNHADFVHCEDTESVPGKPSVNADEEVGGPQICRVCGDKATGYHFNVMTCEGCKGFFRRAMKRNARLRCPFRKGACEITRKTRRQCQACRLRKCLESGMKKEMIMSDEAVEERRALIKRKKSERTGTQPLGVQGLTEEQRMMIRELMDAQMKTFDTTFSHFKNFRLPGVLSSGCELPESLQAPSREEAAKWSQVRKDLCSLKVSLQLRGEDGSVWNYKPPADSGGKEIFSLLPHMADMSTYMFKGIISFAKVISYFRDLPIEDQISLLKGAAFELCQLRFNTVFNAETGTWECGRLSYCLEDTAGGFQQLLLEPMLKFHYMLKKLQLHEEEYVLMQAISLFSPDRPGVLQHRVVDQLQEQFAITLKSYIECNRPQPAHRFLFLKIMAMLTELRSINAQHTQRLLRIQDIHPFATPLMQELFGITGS
Procedure, shortened: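 DPX-2 cells (HepG2 co-transfected with PXR and CYP3A4 promoter-luciferase) treated with compounds 24 h at 37C; luciferin-IPA CYP3A4 substrate 3uM final added for 3 h, then One-Glo; luminescence read. qHTS format.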

[17] = target: Nuclear receptor subfamily 1 group I member 2 (Homo sapiens) (UniProt O75469); test: Human pregnane X receptor (PXR) activation by small molecules, qHTS assay (AID 1346985); further: nearly all actives have a fitted effect of over 40% in size
Procedure, shortened: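 DPX-2 cells (HepG2 co-transfected with a PXR response element and a CYP3A4-promoter luciferase construct) were seeded at 2,000 per well, rested 5 hr at 37C, then exposed to DMSO-dissolved compounds for 24 hr. Activation was read as luciferase luminescence.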

[18] = target: Nuclear receptor subfamily 1 group I member 2 (Homo sapiens) (UniProt O75469); test: Human pregnane X receptor (PXR) small molecule agonists, qHTS assay (AID 1346982); further: nearly all actives have a fitted effect of over 35% in size; further: potency means the concentration at half of the fitted maximal effect
Procedure, shortened: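 PXR-Luc HepG2 cells (CYP3A4 promoter-driven luciferase) were seeded in medium with 5% charcoal-stripped FBS, left 5 hr at 37 C, then exposed to compounds in DMSO for 24 hr. Luminescence was read after ONE-Glo addition.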

[19] = target: Progesterone receptor (Homo sapiens) (UniProt P06401); test: qHTS assay to identify small molecule antagonists of the progesterone receptor (PR) signaling pathway (AID 1346795; active means well fitted inhibition curve with a large enough effect in the signal ratio in the repeat runs, not every such curve was filed as active; the % refers to the signal ratio; further: potency means the concentration at half of the fitted maximal effect)
Procedure, shortened: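 Read-out is fluorescence from the LiveBLAzer B/G FRET substrate, cleaved by a UAS-controlled beta-lactamase in PR-UAS-bla HEK293T cells after 16 hr exposure to compound plus 1 nM promegestone (final), followed by 2 hr at room temperature.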

[20] = qHTS assay to identify small molecule agonists of the estrogen receptor alpha (ER-alpha) signaling pathway in the presence of an antagonist - cell viability counter screen (AID 1259386);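 further: series mostly up to about 92 µM; cells exposed to compounds for 22 h at 37 °C before the viability read; nearly all actives have a fitted effect of over 30% in size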
Procedure, shortened: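 VM7Luc4E2 cells (endogenous full-length ER-alpha, 4×ERE-luciferase) were held 5 days in phenol red-free medium with 10% charcoal-stripped FBS, plated, then given 10.0nM ICI-182,780 and compounds at 15 concentrations for 22hr at 37C; viability read by CellTiter-Fluor fluorescence.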
On the % scale 0 is the no-effect control and ±100 the full control effect.

N#Cc1cc(Br)c(O)c(Br)c1
inactive: outcome [1] | Potency [2] | Potency [3] | outcome [4] | Potency [5] | Potency [6] | Potency [7] | Potency [8] | Potency [9] | Potency [10]

Brc1ccc(Oc2cc(Br)c(Br)cc2Br)c(Br)c1
active: Potency [13] 38.6 µM and 43.6 µM
inactive: Potency [11] | Potency [12] | Potency [2] | Potency [3] | outcome [4] | Potency [5] | Potency [7] | Potency [8] | Potency [9] | Potency [10]

O=c1oc2ccccc2c(O)c1C(CC(O)c1ccc(-c2ccc(Br)cc2)cc1)c1ccccc1 (configuration not stated)
inactive: Potency [2] | Potency [3] | Potency [5] | Potency [6] | Potency [8] | Potency [14] | Potency [9] | Potency [10] | max activation [15] -5.73% | outcome [16] | outcome [17]

Cc1ccc(OP(=O)(Oc2ccc(C)cc2)Oc2ccc(C)cc2)cc1
27.3 µM (active) and inactive: Potency [14]
inactive: outcome [1] | Potency [11] | Potency [13] | Potency [2] | Potency [3] | outcome [4] | Potency [5] | Potency [7] | Potency [9] | Potency [10]
active: Potency [18] 5.44 µM and 13.7 µM
967 nM (active) and inactive: Potency [8]

C#C[C@]1(O)CC[C@H]2[C@@H]3CCC4=CC(=O)CC[C@]4(C)[C@H]3CC[C@@]21C
inactive: outcome [1] | Potency [19] | Potency [12] | Potency [13] | Potency [2] | Potency [3] | outcome [4] | Potency [5] | Potency [6] | Potency [7] | Potency [8] | Potency [14] | Potency [9] | Potency [10] | max activation [15] 11.6%

CCN(CC)C(=O)SCc1ccc(Cl)cc1
active: Potency [19] 25.1 µM and 27.3 µM | Potency [18] 56.1 µM
inactive: Potency [20] | Potency [11] | Potency [12] | Potency [13] | Potency [2] | Potency [3] | outcome [4] | Potency [5] | Potency [6] | Potency [7] | Potency [8] | Potency [14] | Potency [9] | Potency [10]

Nc1c(Cl)cc([N+](=O)[O-])cc1Cl
inactive: Potency [11] | Potency [12] | Potency [2] | Potency [3] | outcome [4] | Potency [5] | Potency [6] | Potency [8] | Potency [14] | Potency [9] | Potency [10]
active: Potency [19] 30.6 µM

CCCCNC(=O)n1c(NC(=O)OC)nc2ccccc21
active: Potency [14] 30.6 µM | Potency [18] 60.8 µM
inactive: outcome [1] | Potency [11] | Potency [13] | Potency [2] | Potency [3] | outcome [4] | Potency [5] | Potency [6] | Potency [7] | Potency [9] | Potency [10]
6.08 µM (active) and inactive: Potency [8]

CCN(CC)N=O
inactive: outcome [1] | Potency [12] | Potency [13] | Potency [2] | Potency [3] | outcome [4] | Potency [5] | Potency [6] | Potency [8] | Potency [14] | Potency [9] | Potency [10] | Potency [18]

NCc1cccnc1
inactive: outcome [1] | Potency [12] | Potency [13] | Potency [2] | Potency [3] | outcome [4] | Potency [5] | Potency [8] | Potency [14] | Potency [9] | Potency [10] | Potency [18] | max activation [15] -2.22% | outcome [16] | outcome [17]

NNC(N)=S
active: Potency [12] 12.7 µM and 24.3 µM | Potency [13] 43.3 µM | Potency [14] 25.3 µM and 48.6 µM | Potency [18] 56.6 µM and 21.7 µM
inactive: outcome [1] | Potency [11] | Potency [2] | Potency [3] | outcome [4] | Potency [5] | Potency [8] | Potency [10]

Nc1ccc(-c2ccc(N)c(N)c2)cc1N
active: Potency [19] 48.4 µM and 24.3 µM | Potency [14] 68.4 µM and 61.1 µM | Potency [10] 48.4 µM
inactive: Potency [12] | Potency [13] | Potency [2] | Potency [3] | outcome [4] | Potency [8] | Potency [9]
